From ChEMBL document CHEMBL1961873, “Compounds: GSK PKIS; Assays: Nanosyn kinase panel” (2012)

How the values were obtained:
[1] = biological target: T1, Mitogen-activated protein kinase 12 (Homo sapiens) (UniProt P53778); conditions: at 1 µM;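 also: values are averaged p38gamma kinase inhibition readings, compounds tested at 1 µM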
T1 sequence (whole entry): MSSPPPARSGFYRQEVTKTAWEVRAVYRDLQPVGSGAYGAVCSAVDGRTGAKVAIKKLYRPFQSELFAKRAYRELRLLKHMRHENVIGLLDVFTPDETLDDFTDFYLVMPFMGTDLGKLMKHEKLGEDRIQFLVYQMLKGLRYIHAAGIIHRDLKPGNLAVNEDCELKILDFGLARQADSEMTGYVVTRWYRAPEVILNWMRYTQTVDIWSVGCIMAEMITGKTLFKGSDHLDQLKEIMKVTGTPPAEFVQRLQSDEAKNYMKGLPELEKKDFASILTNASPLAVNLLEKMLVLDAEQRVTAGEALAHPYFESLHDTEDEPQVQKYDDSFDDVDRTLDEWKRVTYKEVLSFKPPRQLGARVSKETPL

[2] = biological target: SRSF protein kinase 1 (Homo sapiens) (UniProt Q96SB4); conditions: at 0.1 µM
Chain of SRSF protein kinase 1 (Homo sapiens) (Q96SB4 whole entry, canonical isoform): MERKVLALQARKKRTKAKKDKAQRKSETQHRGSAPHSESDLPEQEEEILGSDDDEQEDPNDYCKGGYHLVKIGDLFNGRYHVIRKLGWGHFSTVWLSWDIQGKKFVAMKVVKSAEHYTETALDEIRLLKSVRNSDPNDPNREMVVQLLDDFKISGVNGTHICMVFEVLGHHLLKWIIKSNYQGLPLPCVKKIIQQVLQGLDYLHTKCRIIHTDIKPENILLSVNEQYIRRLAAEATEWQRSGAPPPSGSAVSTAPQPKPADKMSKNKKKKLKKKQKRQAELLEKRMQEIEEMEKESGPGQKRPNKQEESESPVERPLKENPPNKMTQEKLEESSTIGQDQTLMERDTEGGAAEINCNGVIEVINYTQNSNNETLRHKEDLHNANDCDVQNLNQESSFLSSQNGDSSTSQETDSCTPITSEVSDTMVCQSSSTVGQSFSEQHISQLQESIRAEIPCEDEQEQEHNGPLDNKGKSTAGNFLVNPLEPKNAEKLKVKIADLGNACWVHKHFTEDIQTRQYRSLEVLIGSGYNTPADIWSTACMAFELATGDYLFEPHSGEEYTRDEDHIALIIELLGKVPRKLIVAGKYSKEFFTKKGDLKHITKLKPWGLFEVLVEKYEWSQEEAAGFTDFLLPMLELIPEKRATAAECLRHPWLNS

[3] = biological target: SRSF protein kinase 1 (Homo sapiens) (UniProt Q96SB4); conditions: at 1 µM
[4] = biological target: Phosphatidylinositol 4,5-bisphosphate 3-kinase catalytic subunit alpha isoform (Homo sapiens) (UniProt P42336); conditions: at 0.1 µM
Chain of Phosphatidylinositol 4,5-bisphosphate 3-kinase catalytic subunit alpha isoform (Homo sapiens) (P42336 whole entry, canonical isoform): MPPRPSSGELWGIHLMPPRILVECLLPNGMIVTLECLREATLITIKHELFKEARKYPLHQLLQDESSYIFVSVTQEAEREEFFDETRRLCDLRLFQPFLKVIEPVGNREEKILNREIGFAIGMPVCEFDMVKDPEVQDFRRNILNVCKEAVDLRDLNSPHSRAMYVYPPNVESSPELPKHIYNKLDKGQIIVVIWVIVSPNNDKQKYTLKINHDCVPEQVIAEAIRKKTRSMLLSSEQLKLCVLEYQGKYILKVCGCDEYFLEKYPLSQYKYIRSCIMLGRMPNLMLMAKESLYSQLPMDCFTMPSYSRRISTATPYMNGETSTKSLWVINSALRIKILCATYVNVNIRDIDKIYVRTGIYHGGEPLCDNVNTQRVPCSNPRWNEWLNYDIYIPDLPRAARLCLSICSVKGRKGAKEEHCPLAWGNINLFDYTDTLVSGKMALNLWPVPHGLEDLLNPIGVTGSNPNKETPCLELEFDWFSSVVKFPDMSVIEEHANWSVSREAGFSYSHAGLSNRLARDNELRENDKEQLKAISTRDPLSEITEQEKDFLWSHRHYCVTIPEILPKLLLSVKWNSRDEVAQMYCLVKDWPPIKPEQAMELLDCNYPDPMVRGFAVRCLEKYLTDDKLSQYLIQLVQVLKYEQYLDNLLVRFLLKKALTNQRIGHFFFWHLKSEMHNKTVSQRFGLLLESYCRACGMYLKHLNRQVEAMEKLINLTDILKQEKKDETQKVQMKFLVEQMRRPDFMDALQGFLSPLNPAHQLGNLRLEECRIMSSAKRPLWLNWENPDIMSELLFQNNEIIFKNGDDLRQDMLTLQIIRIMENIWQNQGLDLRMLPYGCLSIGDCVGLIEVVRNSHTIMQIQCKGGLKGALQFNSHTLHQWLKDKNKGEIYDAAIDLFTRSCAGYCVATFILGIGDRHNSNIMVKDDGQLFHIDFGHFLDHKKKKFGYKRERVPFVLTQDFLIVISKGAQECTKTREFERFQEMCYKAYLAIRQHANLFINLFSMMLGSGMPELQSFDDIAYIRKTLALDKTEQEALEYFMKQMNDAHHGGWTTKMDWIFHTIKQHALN

[5] = biological target: Phosphatidylinositol 4,5-bisphosphate 3-kinase catalytic subunit alpha isoform (Homo sapiens) (UniProt P42336); conditions: at 1 µM
[6] = biological target: T2, Phosphatidylinositol 4,5-bisphosphate 3-kinase catalytic subunit delta isoform (Homo sapiens) (UniProt O00329); conditions: at 0.1 µM
T2 sequence (whole entry): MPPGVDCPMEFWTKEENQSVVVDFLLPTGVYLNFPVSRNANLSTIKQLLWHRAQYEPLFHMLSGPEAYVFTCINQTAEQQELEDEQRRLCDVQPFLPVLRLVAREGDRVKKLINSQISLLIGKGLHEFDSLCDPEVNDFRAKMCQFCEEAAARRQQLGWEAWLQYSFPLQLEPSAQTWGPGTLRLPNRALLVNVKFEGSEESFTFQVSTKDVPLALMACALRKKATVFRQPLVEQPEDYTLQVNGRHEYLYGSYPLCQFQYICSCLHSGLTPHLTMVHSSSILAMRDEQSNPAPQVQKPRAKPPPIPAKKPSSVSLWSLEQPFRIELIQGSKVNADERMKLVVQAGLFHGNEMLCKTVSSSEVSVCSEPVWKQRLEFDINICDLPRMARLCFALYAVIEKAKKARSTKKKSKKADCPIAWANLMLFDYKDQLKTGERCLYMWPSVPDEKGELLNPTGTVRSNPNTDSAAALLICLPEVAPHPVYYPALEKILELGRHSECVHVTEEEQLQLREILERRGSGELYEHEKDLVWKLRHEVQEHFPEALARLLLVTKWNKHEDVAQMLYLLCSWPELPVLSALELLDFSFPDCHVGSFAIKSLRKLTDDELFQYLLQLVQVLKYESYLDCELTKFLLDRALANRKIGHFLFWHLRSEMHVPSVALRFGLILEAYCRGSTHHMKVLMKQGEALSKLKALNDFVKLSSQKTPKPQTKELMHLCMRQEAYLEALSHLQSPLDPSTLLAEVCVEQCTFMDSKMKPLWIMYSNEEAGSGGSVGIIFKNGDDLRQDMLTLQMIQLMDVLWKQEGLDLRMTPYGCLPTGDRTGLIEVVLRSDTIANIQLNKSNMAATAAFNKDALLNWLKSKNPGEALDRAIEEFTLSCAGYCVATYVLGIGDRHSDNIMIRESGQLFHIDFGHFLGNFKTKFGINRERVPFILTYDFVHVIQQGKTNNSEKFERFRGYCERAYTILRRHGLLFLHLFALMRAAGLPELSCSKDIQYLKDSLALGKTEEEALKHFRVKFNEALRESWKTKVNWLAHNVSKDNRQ

[7] = biological target: T2, Phosphatidylinositol 4,5-bisphosphate 3-kinase catalytic subunit delta isoform (Homo sapiens); conditions: at 1 µM
[8] = biological target: Phosphatidylinositol 4-kinase beta (Homo sapiens) (UniProt Q9UBF8); conditions: at 1 µM
Chain of Phosphatidylinositol 4-kinase beta (Homo sapiens) (Q9UBF8 2-816 limits assumed): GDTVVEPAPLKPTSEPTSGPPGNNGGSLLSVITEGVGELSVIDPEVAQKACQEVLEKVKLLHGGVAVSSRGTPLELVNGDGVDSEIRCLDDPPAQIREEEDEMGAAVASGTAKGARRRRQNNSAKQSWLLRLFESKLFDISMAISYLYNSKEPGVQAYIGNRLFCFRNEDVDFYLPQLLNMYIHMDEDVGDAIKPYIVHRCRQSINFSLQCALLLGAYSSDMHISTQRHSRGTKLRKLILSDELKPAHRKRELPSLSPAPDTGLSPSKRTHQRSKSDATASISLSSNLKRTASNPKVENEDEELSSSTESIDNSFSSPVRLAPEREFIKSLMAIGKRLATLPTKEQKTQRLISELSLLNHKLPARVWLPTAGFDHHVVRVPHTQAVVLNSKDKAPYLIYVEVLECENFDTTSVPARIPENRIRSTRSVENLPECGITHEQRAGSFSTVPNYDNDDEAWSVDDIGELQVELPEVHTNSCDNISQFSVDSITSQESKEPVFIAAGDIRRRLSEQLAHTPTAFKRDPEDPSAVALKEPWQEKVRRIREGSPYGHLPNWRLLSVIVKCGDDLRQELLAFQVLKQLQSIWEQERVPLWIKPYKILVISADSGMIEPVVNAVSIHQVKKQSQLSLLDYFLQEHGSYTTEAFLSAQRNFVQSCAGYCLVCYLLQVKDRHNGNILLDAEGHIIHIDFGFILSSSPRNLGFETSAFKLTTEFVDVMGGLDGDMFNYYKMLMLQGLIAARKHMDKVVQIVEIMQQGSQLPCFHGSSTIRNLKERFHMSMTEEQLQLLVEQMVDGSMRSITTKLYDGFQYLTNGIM

[9] = biological target: Sphingosine kinase 1 (Homo sapiens) (UniProt Q9NYA1); conditions: at 0.1 µM
Chain of Sphingosine kinase 1 (Homo sapiens) (Q9NYA1 whole entry): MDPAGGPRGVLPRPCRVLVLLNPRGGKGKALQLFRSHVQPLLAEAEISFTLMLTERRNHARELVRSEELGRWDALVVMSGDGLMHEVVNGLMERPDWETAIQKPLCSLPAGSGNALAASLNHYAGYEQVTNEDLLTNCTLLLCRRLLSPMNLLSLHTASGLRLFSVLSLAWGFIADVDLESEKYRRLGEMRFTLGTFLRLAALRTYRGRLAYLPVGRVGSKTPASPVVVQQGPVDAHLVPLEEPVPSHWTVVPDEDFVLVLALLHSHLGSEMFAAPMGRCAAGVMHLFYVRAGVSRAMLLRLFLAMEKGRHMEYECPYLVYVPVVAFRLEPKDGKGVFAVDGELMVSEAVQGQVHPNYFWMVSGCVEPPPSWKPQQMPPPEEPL

[10] = biological target: Sphingosine kinase 1 (Homo sapiens) (UniProt Q9NYA1); conditions: at 1 µM
[11] = biological target: T3, Sphingosine kinase 2 (Homo sapiens) (UniProt Q9NRA0); conditions: at 0.1 µM
T3 sequence (whole entry): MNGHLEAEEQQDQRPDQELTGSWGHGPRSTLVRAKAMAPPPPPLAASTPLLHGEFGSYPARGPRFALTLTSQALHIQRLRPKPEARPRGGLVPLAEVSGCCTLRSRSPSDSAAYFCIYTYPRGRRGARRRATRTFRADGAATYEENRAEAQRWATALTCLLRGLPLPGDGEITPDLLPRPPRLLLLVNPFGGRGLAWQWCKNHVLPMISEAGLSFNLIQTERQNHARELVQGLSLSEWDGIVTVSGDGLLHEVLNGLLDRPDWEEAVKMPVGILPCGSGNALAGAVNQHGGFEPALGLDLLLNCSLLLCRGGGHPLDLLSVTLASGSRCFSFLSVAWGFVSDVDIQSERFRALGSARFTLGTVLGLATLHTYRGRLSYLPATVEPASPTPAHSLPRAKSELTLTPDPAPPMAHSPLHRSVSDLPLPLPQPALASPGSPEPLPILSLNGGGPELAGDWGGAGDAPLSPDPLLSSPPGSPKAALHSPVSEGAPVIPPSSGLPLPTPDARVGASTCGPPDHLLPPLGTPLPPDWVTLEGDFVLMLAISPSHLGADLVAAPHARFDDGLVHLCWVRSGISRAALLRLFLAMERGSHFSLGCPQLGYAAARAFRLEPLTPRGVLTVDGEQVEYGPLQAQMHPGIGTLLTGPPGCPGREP

[12] = biological target: T3, Sphingosine kinase 2 (Homo sapiens); conditions: at 1 µM
[13] = biological target: Casein kinase II subunit alpha (Homo sapiens) (UniProt P68400); conditions: at 0.1 µM
Chain of Casein kinase II subunit alpha (Homo sapiens) (P68400 whole entry, looked up): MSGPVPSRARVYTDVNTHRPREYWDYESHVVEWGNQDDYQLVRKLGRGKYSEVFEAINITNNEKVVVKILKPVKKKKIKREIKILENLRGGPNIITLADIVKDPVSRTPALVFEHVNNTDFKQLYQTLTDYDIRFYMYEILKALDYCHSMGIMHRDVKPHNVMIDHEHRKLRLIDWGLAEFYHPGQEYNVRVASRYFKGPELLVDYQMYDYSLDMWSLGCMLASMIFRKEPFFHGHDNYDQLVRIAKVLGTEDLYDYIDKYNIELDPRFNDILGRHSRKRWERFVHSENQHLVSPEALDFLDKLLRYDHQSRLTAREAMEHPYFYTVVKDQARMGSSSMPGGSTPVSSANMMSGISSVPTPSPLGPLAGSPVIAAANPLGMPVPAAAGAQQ

[14] = biological target: Casein kinase II subunit alpha (Homo sapiens) (UniProt P68400); conditions: at 1 µM
[15] = biological target: T4, Inhibitor of nuclear factor kappa-B kinase subunit alpha (Homo sapiens) (UniProt O15111); conditions: at 0.1 µM
T4 sequence (whole entry): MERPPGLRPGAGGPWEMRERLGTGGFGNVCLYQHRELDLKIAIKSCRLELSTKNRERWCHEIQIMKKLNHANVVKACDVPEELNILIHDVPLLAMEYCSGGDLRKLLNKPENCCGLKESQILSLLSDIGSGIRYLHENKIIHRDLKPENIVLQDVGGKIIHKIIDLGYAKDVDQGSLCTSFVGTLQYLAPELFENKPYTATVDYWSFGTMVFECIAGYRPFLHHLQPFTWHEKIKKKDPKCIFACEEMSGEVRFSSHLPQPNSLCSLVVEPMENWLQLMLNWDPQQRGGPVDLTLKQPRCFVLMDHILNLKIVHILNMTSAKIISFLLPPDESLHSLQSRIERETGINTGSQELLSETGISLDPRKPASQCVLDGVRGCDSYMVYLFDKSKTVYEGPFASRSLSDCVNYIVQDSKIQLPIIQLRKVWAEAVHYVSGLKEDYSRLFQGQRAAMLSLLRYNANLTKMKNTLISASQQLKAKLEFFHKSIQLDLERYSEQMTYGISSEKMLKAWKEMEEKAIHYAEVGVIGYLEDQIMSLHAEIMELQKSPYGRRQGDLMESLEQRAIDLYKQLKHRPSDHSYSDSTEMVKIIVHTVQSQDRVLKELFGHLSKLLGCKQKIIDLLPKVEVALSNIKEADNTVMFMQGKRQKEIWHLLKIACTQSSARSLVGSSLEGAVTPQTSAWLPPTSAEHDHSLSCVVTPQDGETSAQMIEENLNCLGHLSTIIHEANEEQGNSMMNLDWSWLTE

[16] = biological target: T4, Inhibitor of nuclear factor kappa-B kinase subunit alpha (Homo sapiens); conditions: at 1 µM
[17] = biological target: T5, Inhibitor of nuclear factor kappa-B kinase subunit beta (Homo sapiens) (UniProt O14920); conditions: at 0.1 µM
T5 sequence (whole entry): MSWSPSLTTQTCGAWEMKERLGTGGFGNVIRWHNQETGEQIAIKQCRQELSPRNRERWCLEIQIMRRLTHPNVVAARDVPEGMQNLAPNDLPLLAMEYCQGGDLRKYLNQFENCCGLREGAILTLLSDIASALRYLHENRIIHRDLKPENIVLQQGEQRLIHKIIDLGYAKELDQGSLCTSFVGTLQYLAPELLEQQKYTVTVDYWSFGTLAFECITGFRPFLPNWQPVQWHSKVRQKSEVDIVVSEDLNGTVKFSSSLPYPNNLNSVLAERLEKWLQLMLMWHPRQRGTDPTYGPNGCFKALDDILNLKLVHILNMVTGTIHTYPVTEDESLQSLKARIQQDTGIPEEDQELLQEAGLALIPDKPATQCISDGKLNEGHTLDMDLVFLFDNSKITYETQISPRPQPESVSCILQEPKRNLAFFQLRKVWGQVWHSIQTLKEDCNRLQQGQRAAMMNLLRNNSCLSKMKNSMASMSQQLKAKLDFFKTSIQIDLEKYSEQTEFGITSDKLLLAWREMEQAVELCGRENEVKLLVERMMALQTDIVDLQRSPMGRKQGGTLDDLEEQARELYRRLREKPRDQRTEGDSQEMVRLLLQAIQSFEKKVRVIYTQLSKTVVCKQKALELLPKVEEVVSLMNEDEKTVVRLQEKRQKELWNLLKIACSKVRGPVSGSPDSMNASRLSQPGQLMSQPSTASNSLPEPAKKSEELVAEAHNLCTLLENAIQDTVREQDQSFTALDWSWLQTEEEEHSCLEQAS

[18] = biological target: T5, Inhibitor of nuclear factor kappa-B kinase subunit beta (Homo sapiens); conditions: at 1 µM
[19] = biological target: T6, Inhibitor of nuclear factor kappa-B kinase subunit epsilon (Homo sapiens) (UniProt Q14164); conditions: at 0.1 µM;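 also: mean inhibition of IKKε reported, from the GSK PKIS dataset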
T6 sequence (whole entry): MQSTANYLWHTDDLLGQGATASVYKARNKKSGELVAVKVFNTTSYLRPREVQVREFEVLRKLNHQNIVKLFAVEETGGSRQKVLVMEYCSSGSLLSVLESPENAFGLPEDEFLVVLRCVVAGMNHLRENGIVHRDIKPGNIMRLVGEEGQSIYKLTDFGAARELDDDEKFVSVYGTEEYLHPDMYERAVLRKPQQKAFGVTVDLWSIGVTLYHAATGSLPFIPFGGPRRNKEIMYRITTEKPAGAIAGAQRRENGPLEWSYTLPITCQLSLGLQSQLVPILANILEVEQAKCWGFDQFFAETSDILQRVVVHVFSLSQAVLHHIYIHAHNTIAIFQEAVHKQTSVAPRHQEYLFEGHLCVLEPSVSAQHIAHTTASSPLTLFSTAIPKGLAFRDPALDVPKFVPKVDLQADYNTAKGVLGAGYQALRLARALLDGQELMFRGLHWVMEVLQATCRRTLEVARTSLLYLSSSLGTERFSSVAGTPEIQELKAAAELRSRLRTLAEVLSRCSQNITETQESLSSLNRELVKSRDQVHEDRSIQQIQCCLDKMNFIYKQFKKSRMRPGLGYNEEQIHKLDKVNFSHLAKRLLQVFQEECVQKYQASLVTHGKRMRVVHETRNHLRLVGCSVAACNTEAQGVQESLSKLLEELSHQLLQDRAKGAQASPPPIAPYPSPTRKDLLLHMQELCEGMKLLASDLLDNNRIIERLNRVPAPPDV

[20] = biological target: Phosphatidylinositol 4-kinase beta (Homo sapiens) (UniProt Q9UBF8); conditions: at 0.1 µM

SMILES | inhibition [1] | inhibition [2] | inhibition [3] | inhibition [4] | inhibition [5] | inhibition [6] | inhibition [7] | inhibition [8] | inhibition [9] | inhibition [10] | inhibition [11] | inhibition [12] | inhibition [13] | inhibition [14] | inhibition [15] | inhibition [16] | inhibition [17] | inhibition [18] | inhibition [19] | inhibition [20]
NS(=O)(=O)c1ccc(N/N=C2\C(=O)Nc3ccc(C(=O)NCCCn4ccnc4)cc32)cc1 | 2.75% | -0.49% | 2.62% | 3.67% | 4.54% | 0.52% | 2.39% | -5.49% | 14.8% | -2.65% | 0.75% | -2.51% | 6.89% | 21% | 2.62% | 0.02% | 12.3% | 14.7% | 10.8% | –
COC(=O)Nc1nc2ccc(Sc3ccc(NC(=O)Nc4cc(C(F)(F)F)ccc4F)cc3)cc2[nH]1 | 2.22% | -1.15% | -0.09% | -1.35% | 8.27% | 0.7% | 10.2% | -4.04% | 0.39% | 4.23% | -0.54% | -0.1% | 2.02% | 6.92% | 2.75% | -2% | -0.76% | -1.08% | -0.58% | 1.21%
CCC(=O)Nc1ccc(C)c(-c2ccc(C(=O)NCC3CC3)cc2)c1 | 4.44% | -3.31% | -2.74% | 2.7% | 0.64% | 0.57% | -0.59% | -0.15% | -3.42% | 0.8% | -0.3% | 0.9% | – | 2.11% | 10.5% | 7.65% | 5.07% | 5.57% | 9.75% | -0.74%
NCc1ccc(-n2c(-c3nonc3N)nc3cnccc32)cc1 | 3.74% | -2.56% | -1.45% | 4.81% | 4.8% | 3.69% | 6.07% | 5.38% | 1.89% | -0.9% | 0.05% | -0.74% | 9.32% | 9.93% | 7.27% | 7.43% | 8.87% | 7.17% | 5.51% | –
